For 4 compounds, outcome and AC50 results are on record in PubChem BioAssay (EPA / NIEHS).

Read-out in assay [1]: succinate dehydrogenase complex iron sulfur subunit B (SDHB), SDHB (gene 6390)
Put plainly: LTEA_HepaRG_SDHB: Life Technologies and Expression Analysis (LTEA) Assay for succinate dehydrogenase complex iron sulfur subunit B (SDHB) using HepaRG (AID 2283528). Conditions: mRNA level, 48 h; actives raise or lower the signal. Put shortly: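 Readout is SDHB transcript level by qRT-PCR, normalised to three housekeeping genes and fitted bidirectionally against 0.5% DMSO vehicle. Human HepaRG cells were treated for 48 h at up to 100 uM.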

Read-out in assay [2]: Signal transducer and activator of transcription 3 (Homo sapiens) (UniProt P40763)
Put plainly: LTEA_HepaRG_STAT3: Life Technologies and Expression Analysis (LTEA) Assay for Signal transducer and activator of transcription (STAT3) using HepaRG (AID 2283529). Conditions: mRNA level, 48 h; actives raise or lower the signal. Put shortly:
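Differentiated HepaRG cells, serum-free induction medium, dosed 48 h in duplicate, 8 half-log concentrations from 100 uM in 0.5% DMSO. STAT3 mRNA by qRT-PCR, normalised to ACTB, GAPDH, POLR2A; bidirectional fit versus DMSO.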

Read-out in assay [3]: solute carrier (SLCO1B1), SLCO1B1 (gene 10599)
The experiment in a line: LTEA_HepaRG_SLCO1B1: Life Technologies and Expression Analysis (LTEA) Assay for solute carrier (SLCO1B1) using HepaRG (AID 2283530). Conditions: mRNA level, 48 h; actives raise or lower the signal. An outline of the steps:
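SLCO1B1 transcript read by qRT-PCR (Fluidigm arrays), normalized to three housekeeping genes, after 48 h chemical exposure of HepaRG cells; bidirectional concentration-response fitting versus 0.5% DMSO baseline. Eight-point half-log series, maximum 100 uM.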

Read-out in assay [4]: sulfotransferase 2A1 (SULT2A1), SULT2A1 (gene 6822)
The experiment in a line: LTEA_HepaRG_SULT2A1: Life Technologies and Expression Analysis (LTEA) Assay for sulfotransferase 2A1 (SULT2A1) using HepaRG (AID 2283531). Conditions: mRNA level, 48 h; actives raise or lower the signal. Put shortly: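 HepaRG, 48 h chemical exposure, 8-pt half-log curve from 100 uM in 0.5% DMSO, duplicates. Readout: TaqMan qRT-PCR of SULT2A1 mRNA, housekeeping-normalized. Bidirectional fit vs DMSO baseline.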

Read-out in assay [5]: Transforming Growth Factor (TGFA), TGFA (gene 7039)
Put plainly: LTEA_HepaRG_TGFA: Life Technologies and Expression Analysis (LTEA) Assay for Transforming Growth Factor (TGFA) using HepaRG (AID 2283532). Conditions: mRNA level, 48 h; actives raise or lower the signal. Put shortly: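 Differentiated HepaRG cells exposed 48 hours in serum-free induction medium, 0.5% DMSO vehicle, 8-point half-log series from 100 uM, in duplicate. TGFA mRNA by TaqMan qRT-PCR, normalised to ACTB, GAPDH, POLR2A; bidirectional fit versus DMSO.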

Read-out in a further assay: TIMP1, TIMP1 (gene 7076)
Put plainly: LTEA_HepaRG_TIMP1: Life Technologies and Expression Analysis (LTEA) Assay for TIMP1 using HepaRG (AID 2283534).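 Further: TaqMan qRT-PCR signal normalized to ACTB GAPDH and POLR2A housekeeping genes.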 Conditions: mRNA level, 48 h; actives raise or lower the signal. Put shortly: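 HepaRG, 48 h exposure, 8-pt half-log series from 100 uM in 0.5% DMSO, duplicates; TIMP1 transcript by Fluidigm qRT-PCR, housekeeping-normalized; bidirectional curve fit vs DMSO baseline.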

Read-out in assay [6]: Tumor necrosis factor receptor 1 (TNFRSF1A), TNFRSF1A (gene 7132)
The experiment in a line: LTEA_HepaRG_TNFRSF1A: Life Technologies and Expression Analysis (LTEA) Assay for Tumor necrosis factor receptor 1 (TNFRSF1A) using HepaRG (AID 2283535). Conditions: mRNA level, 48 h; actives raise or lower the signal. Put shortly:
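HepaRG, 48 h plating then 48 h chemical exposure, serum-free induction media; 8-pt CRC from 100 uM, half-log, 0.5% DMSO vehicle, duplicates. Readout: TaqMan qRT-PCR (Fluidigm), housekeeping-gene normalized; bidirectional fit vs DMSO.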

Read-out in assay [7]: Thyroid Hormone Responsive (THRSP), THRSP (gene 7069)
The experiment in a line: LTEA_HepaRG_THRSP: Life Technologies and Expression Analysis (LTEA) Assay for Thyroid Hormone Responsive (THRSP) using HepaRG (AID 2283536). Conditions: mRNA level, 48 h; actives raise or lower the signal. Put shortly: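 Differentiated HepaRG cells treated 48 h in serum-free induction medium with 8 half-log concentrations up to 100 uM (0.5% DMSO), duplicates. THRSP mRNA by TaqMan qRT-PCR normalised to ACTB, GAPDH, POLR2A; bidirectional fit versus DMSO.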

Read-out in assay [8]: UDP glucuronosyltransferase (UGT1A1), UGT1A1 (gene 54658)
The experiment in a line: LTEA_HepaRG_UGT1A1: Life Technologies and Expression Analysis (LTEA) Assay for UDP glucuronosyltransferase (UGT1A1) using HepaRG (AID 2283538). Conditions: mRNA level, 48 h; actives raise or lower the signal. An outline of the steps: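 HepaRG cells, 0.5% DMSO vehicle, 48 h exposure in serum-free induction medium to 8-point half-log series topping at 100 uM, in duplicate. UGT1A1 mRNA by Fluidigm qRT-PCR, normalized to ACTB/GAPDH/POLR2A; bidirectional fit versus DMSO.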

Read-out in assay [9]: UDP glucuronosyltransferase (UGT1A6), UGT1A6 (gene 54578)
Put plainly: LTEA_HepaRG_UGT1A6: Life Technologies and Expression Analysis (LTEA) Assay for UDP glucuronosyltransferase (UGT1A6) using HepaRG (AID 2283539). Conditions: mRNA level, 48 h; actives raise or lower the signal. Put shortly:
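qRT-PCR readout of UGT1A6 mRNA (normalized to ACTB/GAPDH/POLR2A) in differentiated HepaRG cells after 48 h chemical exposure; 8 concentrations, top 100 uM, half-log steps, 0.5% DMSO. Bidirectional curve fit relative to DMSO baseline.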

Read-out in assay [10]: X-box binding protein 1 (XBP1), XBP1 (gene 7494)
The experiment in a line: LTEA_HepaRG_XBP1: Life Technologies and Expression Analysis (LTEA) Assay for X-box binding protein 1 (XBP1) using HepaRG (AID 2283540). Conditions: mRNA level, 48 h; actives raise or lower the signal. Put shortly:
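HepaRG, 48 h exposure, 8-pt half-log CRC top 100 uM, 0.5% DMSO vehicle, duplicates. Readout: TaqMan qRT-PCR of XBP1 mRNA, housekeeping-normalised (ACTB/GAPDH/POLR2A); bidirectional fit vs DMSO baseline.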

Assay [11] can be described thus: LTEA_HepaRG_LDH_cytotoxicity: Cytotoxicity Assessment in the Life Technologies and Expression Analysis (LTEA) Assay (AID 2283563; active means hit-call score of the fitted dose curve at least 0.9, where 1 is the maximum). Put shortly: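 HepaRG (human liver line), 48 h exposure, 8-pt half-log series from 100 uM, 0.5% DMSO vehicle, duplicates. Read-out: LDH in spent medium. Positive-direction fit vs DMSO baseline.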
Read-out in assay [12]: Transforming Growth Factor (TGFB1), TGFB1 (gene 7040)
Put plainly: LTEA_HepaRG_TGFB1: Life Technologies and Expression Analysis (LTEA) Assay for Transforming Growth Factor (TGFB1) Transporter using HepaRG (AID 2283533). Conditions: mRNA level, 48 h; actives raise or lower the signal. An outline of the steps: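 qRT-PCR readout of TGFB1 transcript in HepaRG lysates, normalized to three housekeeping genes; gain or loss of signal fitted relative to 0.5% DMSO vehicle. Exposure: 48 h, 8-point curve from 100 uM, duplicate wells.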

Read-out in assay [13]: Cellular tumor antigen p53 (Homo sapiens) (UniProt P04637)
The experiment in a line: LTEA_HepaRG_TP53: Life Technologies and Expression Analysis (LTEA) Assay for Tumor Protein P53 (TP53) using HepaRG (AID 2283537). Conditions: mRNA level, 48 h; actives raise or lower the signal. An outline of the steps: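 Read-out is TP53 transcript level by microfluidic qRT-PCR, normalised to three housekeeping genes and fitted bidirectionally against DMSO. Human HepaRG cells received compounds for 48 h, highest concentration 100 uM.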

A short description of assay [14]: ATG_XTT_Cytotoxicity: Cytotoxicity Assessment in the Attagene TRANS-FACTORIAL HepG2 Assay (AID 2283584; active means hit-call score of the fitted dose curve at least 0.9, where 1 is the maximum). An outline of the steps: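 XTT readout of cell number in transfected HepG2 cells, 24 h post-dosing; DMSO serves as negative control and baseline, with activity taken as loss of viability signal.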
The nature of assay [15]: TOX21_p53_BLA_p2_viability: Viability Assessment in the Tox21 HCT-116 p53 Agonism Beta-lactamase Assay, Phase 2 (AID 2283591; active means hit-call score of the fitted dose curve at least 0.9, where 1 is the maximum;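 further: compound exposure lasted 16 h at 37 °C; actives lower the ATP signal meaning cytotoxicity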). Put shortly: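 HCT116 p53-bla cells, 4000/well, dosed after 5 h plating (217-fold dilution of DMSO stocks) and incubated 16 h at 37C. Viability taken as cellular ATP by CellTiter-Glo luminescence after 30 min RT; signal loss marks cytotoxicity.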

The target in assay [16] is Cellular tumor antigen p53 (Homo sapiens) (UniProt P04637). Put plainly: TOX21_p53_BLA_p2_ratio: Tox21 HCT-116 p53 Agonism Beta-lactamase Assay, Ratio, Phase 2 (AID 2283592; active means hit-call score of the fitted dose curve at least 0.9, where 1 is the maximum). An outline of the steps:
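In this cell-based reporter format, HCT116 cells were dosed with chemicals delivered from DMSO by 217-fold dilution and incubated 16 h at 37C. Emission at 460 and 530 nm after 2 h CCF4-AM loading provided the ratio, fitted upward versus DMSO.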

Assay [17] in a line: TOX21_p53_BLA_p3_viability: Viability Assessment in the Tox21 HCT-116 p53 Agonism Beta-lactamase Assay, Phase 3 (AID 2283593; active means hit-call score of the fitted dose curve at least 0.9, where 1 is the maximum;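 further: cells exposed to compound for 16 h before reading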). Put shortly: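 HCT116 cells, 4000/well, dosed 5 h after plating by pin transfer (217-fold dilution from DMSO stock) and incubated 16 h at 37C, 5% CO2. Viability read as ATP luminescence with CellTiter-Glo after 30 min at room temperature.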
The target in assay [18] is Cellular tumor antigen p53 (Homo sapiens) (UniProt P04637). The experiment in a line: TOX21_p53_BLA_p3_ratio: Tox21 HCT-116 p53 Agonism Beta-lactamase Assay, Ratio, Phase 3 (AID 2283596; active means hit-call score of the fitted dose curve at least 0.9, where 1 is the maximum). An outline of the steps:
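HCT116 p53-bla cells (4000/well) given compound in DMSO (217-fold dilution) after 5 h, incubated 16 h at 37C. CCF4-AM substrate 2 h at room temperature; 460/530 nm emission ratio, gain fitted against DMSO.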

A short description of assay [19]: TOX21_p53_BLA_p4_viability: Viability Assessment in the Tox21 HCT-116 p53 Agonism Beta-lactamase Assay, Phase 4 (AID 2283597; active means hit-call score of the fitted dose curve at least 0.9, where 1 is the maximum;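 further: hits lower the luminescence signal meaning cytotoxicity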). Put shortly: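 We seeded HCT116 p53 reporter cells at 4000/well and waited 5 h. We then added compounds in DMSO at a 217-fold dilution and incubated for 16 h. Viability was read as CellTiter-Glo luminescence after 30 min at RT.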

Where “and” joins values, the source holds several entries; their conditions need not be identical. Equal values may be shown once. Results filed as inconclusive are left out. The source holds several records for some structures; these can differ, active in one and inactive in another. Calls of active or inactive are those of the source. How the source made its calls, unless noted: active means hit-call score of the fitted dose curve at least 0.9, where 1 is the maximum; inactive means score below 0.9.

Cellular tumor antigen p53 (Homo sapiens), sequence (P04637 whole entry, looked up): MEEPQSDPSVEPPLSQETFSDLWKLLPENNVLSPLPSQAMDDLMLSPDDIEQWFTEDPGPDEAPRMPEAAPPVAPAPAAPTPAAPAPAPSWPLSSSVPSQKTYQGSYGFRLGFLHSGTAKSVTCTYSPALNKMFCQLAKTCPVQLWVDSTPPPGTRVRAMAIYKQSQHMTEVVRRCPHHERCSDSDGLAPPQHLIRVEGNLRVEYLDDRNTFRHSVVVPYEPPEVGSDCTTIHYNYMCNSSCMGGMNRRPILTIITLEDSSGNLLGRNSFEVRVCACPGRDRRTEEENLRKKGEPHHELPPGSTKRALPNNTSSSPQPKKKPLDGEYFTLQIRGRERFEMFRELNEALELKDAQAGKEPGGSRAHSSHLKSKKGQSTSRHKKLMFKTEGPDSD
Signal transducer and activator of transcription 3 (Homo sapiens), sequence (P40763 whole entry, looked up): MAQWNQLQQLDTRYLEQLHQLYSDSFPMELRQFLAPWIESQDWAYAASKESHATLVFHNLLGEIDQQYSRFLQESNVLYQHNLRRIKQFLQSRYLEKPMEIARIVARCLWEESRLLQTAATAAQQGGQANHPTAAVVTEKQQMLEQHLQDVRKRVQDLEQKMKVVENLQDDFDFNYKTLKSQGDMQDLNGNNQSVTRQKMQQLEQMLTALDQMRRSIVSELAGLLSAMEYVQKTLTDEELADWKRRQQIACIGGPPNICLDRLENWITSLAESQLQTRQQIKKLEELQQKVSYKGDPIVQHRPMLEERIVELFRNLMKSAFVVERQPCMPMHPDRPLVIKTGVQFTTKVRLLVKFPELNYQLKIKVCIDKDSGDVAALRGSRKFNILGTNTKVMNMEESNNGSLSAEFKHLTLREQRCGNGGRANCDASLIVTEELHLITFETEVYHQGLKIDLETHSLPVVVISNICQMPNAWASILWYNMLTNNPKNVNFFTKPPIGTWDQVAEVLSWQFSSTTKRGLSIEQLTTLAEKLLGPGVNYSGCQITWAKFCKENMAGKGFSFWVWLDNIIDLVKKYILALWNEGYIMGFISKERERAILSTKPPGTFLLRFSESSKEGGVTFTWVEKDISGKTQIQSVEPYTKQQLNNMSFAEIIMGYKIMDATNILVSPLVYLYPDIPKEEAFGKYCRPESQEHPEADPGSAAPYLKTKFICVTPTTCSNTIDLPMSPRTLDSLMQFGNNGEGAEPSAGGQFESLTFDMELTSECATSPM

On to `CCSC(=O)N(CC)C1CCCCC1`, for which the outcome is “inactive” in assay [1]; “inactive” in assay [2]; “inactive” in [3]; “inactive” in assay [4]; “inactive” in assay [5]; “inactive” with TIMP1, TIMP1 (gene 7076). Moreover, the compound was called inactive in [6], in assay [7], in assay [8], in assay [9], in [10] and in assay [11].

With `CCC(C)(c1ccc(O)cc1)c1ccc(O)cc1`, the outcome in [1], in assay [2], in assay [3], in assay [4], in assay [5] and in [12] was inactive. Also, the outcome in the assay with TIMP1, TIMP1 (gene 7076) is “inactive”; in assay [6] it was “inactive”; in assay [13], “inactive”; in [8] it was “inactive”; in assay [9], “inactive”; in assay [11], “inactive”. Moreover, the result in [14], in [15], in assay [17] and in assay [19] was inactive. Besides, the concentration at half-maximal activity (AC50) (in general, the midpoint of the concentration-response curve, whichever way the signal moves) in [7] was 87.3 µM (active); in assay [16], 87.1 µM (active) and 71 µM (active); in [18], 86.3 µM (active) and 76.2 µM (active); in assay [19] it was 77.1 µM (active).

In the case of `CCOCCOC(C)=O`, the result in assay [1], in [2], in assay [3], in [4], in assay [5] and in [12] was inactive. The outcome with TIMP1, TIMP1 (gene 7076) was “inactive”; in assay [6], “inactive”; in assay [7] it was “inactive”; in [13], “inactive”; in assay [8], “inactive”; in assay [9], “inactive”. Further, the compound was called inactive in assay [10], in assay [11], in assay [14], in assay [15], in [16] and in assay [17]. The outcome in assay [18] and in assay [19] was inactive.

Take `C=CC(N)=O`: the compound was classed as inactive in [1], in assay [2], in assay [3], in assay [4], in [5] and in assay [12]. The outcome in the assay with TIMP1, TIMP1 (gene 7076) is “inactive”; in [6], “inactive”; in assay [7], “inactive”; in assay [13] it was “inactive”; in [8], “inactive”; in assay [9], “inactive”. Moreover, the result in [11], in [15], in [16], in assay [17] and in [18] was inactive.
